Laboratory results published in PubChem BioAssay (EPA / NIEHS).
Calls of active or inactive are those of the source. How the source made its calls: active means hit-call score of the fitted dose curve at least 0.9, where 1 is the maximum; inactive means score below 0.9.

Experiment: APR_HepG2_P-H2AX_1hr: Apredica 1-hour HepG2 Assay for H2AX Phosphorylation (AID 2282673)
Conditions: high-content imaging, actives raise or lower the signal
Description: APR_HepG2_1hr is a cell-based, multiplexed-readout assay that uses HepG2, a human liver cell line, with measurements taken at 1 hour after chemical dosing in a 384-well plate.APR_HepG2_P-H2AX_1hr is one of 10 assay component(s) measured or calculated from the APR_HepG2_1hr assay. It is designed to make measurements of dna content, a form of viability reporter, as detected with fluorescence intensity signals by HCS Fluorescent Imaging technology.Data from the assay component APR_HepG2_P-H2AX_1hr was analyzed into 1 assay endpoint. This assay endpoint, APR_HepG2_P-H2AX_1hr, was analyzed with bidirectional fitting relative to DMSO as the negative control and baseline of activity. Using a type of viability reporter, measures of protein for gain or loss-of-signal activity can be used to understand the signaling at the pathway-level as they relate to the gene . Furthermore, this assay endpoint can be referred to as a primary readout, because this assay has produced multiple assay endpoints where this one serves a signaling function. To generalize the intended target to other relatable targets, this assay endpoint is annotated to the dna binding intended target family, where the subfamily is cellular response to DNA damage stimulus.
Cells were treated with dimethyl sulfoxide (DMSO) as a solvent control at a final concentration of 0.5% v/v or with compounds in DMSO with a resulting final DMSO concentration of 0.5% v/v. Compound treatment was done at concentrations of 0.39, 0.78, 1.56, 3.12, 6.24, 12.5, 25, 50, 100, and 200 uM in duplicate on each plate. Cells were treated with compounds for 1, 24, or 72 hr. Carbonyl […] m-chloro-phenylhydrazone (CCCP) and taxol were used as positive controls for mitochondrial function and cytoskeletal stability, respectively; DMSO served as the negative control for this experiment. Cells were fixed by the direct addition of 50 uL formaldehyde in Hank's Balanced Salt Solution (HBSS) to a final concentration of 3.7%. After incubation in the fixation medium for 30 min at room temperature (293-298 K), cells were rinsed twice with HBSS and treated with cell permeabilization buffer (16 uL of 0.5% Triton X-100) for 10 min at room temperature (293-298 K) before labeling. For mitochondrial membrane potential and mitochondrial measurements, pre-fixed cells were incubated with 50 uL of MitoTracker Red CMXRos (Invitrogen) at a concentration of 250 nM for 30 min before fixation. In the remaining cases, post-fixed cells were labeled by incubation with a multiplexed mixture of primary antibodies in HBSS for 60 min at room temperature (293-298 K) to detect immunoreactivity of c-Jun (1:500), phospho-histone H3 (1:100), phospho-histone H2A.x (1:200), p53 (1:400), alpha-tubulin (1:200) and Hoechst 33342 (2 ug/mL). Cells were labeled for multiplexed imaging on two separate plates: a) Hoechst 33342, MitoTracker Red, phospho-histone H3, and alpha-tubulin, and b) Hoechst 33342, phospho-histone H2A.x, and c-Jun. A final rinse with HBSS (50 uL) was performed before analysis. The primary and secondary antibodies for the proteins were phospho-histone H3 (rabbit anti-phospho-histone H3 and FITC-donkey anti-rabbit IgG), phospho-histone H2A.x (mouse anti-phospho-histone H2A.x and FITC-donkey anti-mouse IgG), c-Jun (rabbit anti-phospho-c-Jun and Cy3-donkey anti-rabbit IgG), p53 (sheep anti-p53 and Cy5-donkey anti-sheep IgG), alpha-tubulin (mouse anti-alpha-tubulin and Cy5-donkey anti-mouse IgG). These antibodies are available as the CellCiphr HepG2 assay kit (Millipore).Digital images of each well were captured using a Cellomics ArrayScan VTI (Thermo Scientific Cellomics) (0.8 NA objective, 0.63x optical coupler, and XF-93 filter set) at 20x magnification. The images were acquired using the autofocus feature of the ArrayScan instrument, which entails the following steps. First, the camera focuses on channel 1 (Hoechst 33342), where nuclei are identified. Second, a Z offset of 1 um is used for capturing mitochondria (MitoTracker Red). […]

SMILES | outcome | AC50
COC(=O)c1ccccc1C(=O)OC | inactive | 
COP(N)(=O)SC (stereo not given) | inactive | 
N#Cc1cc(Br)c(O)c(Br)c1 | inactive | 
COc1nc(NC(C)C)nc(NC(C)C)n1 | inactive | 
CCCCNC(=O)OCC#CI | inactive | 
CON(C)C(=O)Nc1ccc(Cl)c(Cl)c1 | inactive | 
CCOc1cc(Oc2ccc(C(F)(F)F)cc2Cl)ccc1[N+](=O)[O-] | inactive | 
CCCC1COC(Cn2cncn2)(c2ccc(Cl)cc2Cl)O1 (stereo not given) | inactive | 
CC(C)(C)c1ccc(CSc2cnn(C(C)(C)C)c(=O)c2Cl)cc1 | inactive | 
CCc1nn(C)c(C(=O)NCc2ccc(C(C)(C)C)cc2)c1Cl | inactive | 
COc1nc(C)nc(NC(=O)NS(=O)(=O)c2ccccc2Cl)n1 | inactive | 
COC(=O)C(C)Oc1ccc(Oc2ccc(Cl)cc2Cl)cc1 (stereo not given) | inactive | 
Oc1ccccc1-c1ccccc1 | inactive | 
CC(C)Oc1cc(-n2nc(C(C)(C)C)oc2=O)c(Cl)cc1Cl | inactive | 
CCOC(=O)CC(SP(=S)(OC)OC)C(=O)OCC (stereo not given) | inactive | 
CCCCOC(=O)c1ccccc1C(=O)OCCCC | inactive | 
N#CC(CCc1ccc(Cl)cc1)(Cn1cncn1)c1ccccc1 (stereo not given) | inactive | 
COc1cnc(OC)n2nc(NS(=O)(=O)c3c(OCC(F)F)cccc3C(F)(F)F)nc12 | inactive | 
COc1nc(C)nc(NC(=O)NS(=O)(=O)c2ccccc2CCC(F)(F)F)n1 | inactive | 
CNC(=O)ON=CC(C)(C)SC | inactive | 

SMILES | outcome | AC50
CCCCNC(=O)n1c(NC(=O)OC)nc2ccccc21 | inactive | 
CC1=C(C(=O)Nc2ccccc2)SCCO1 | inactive | 
Cc1c(F)c(F)c(COC(=O)C2C(/C=C(\Cl)C(F)(F)F)C2(C)C)c(F)c1F (stereo not given) | inactive | 
O=C(O)c1nc(Cl)ccc1Cl | inactive | 
C=CCC1=C(C)[C@@H](OC(=O)[C@@H]2[C@@H](C=C(C)C)C2(C)C)CC1=O | inactive | 
CS/C(C)=N/OC(=O)N(C)SN(C)C(=O)O/N=C(\C)SC | inactive | 
CCNc1nc(Cl)nc(NC(C)C)n1 | inactive | 
CN(C)C(=S)SSC(=S)N(C)C | inactive | 
CCCCC(CC)COC(=O)c1ccccc1C(=O)OCC(CC)CCCC (stereo not given) | inactive | 
C=CC1(C)OC(=O)N(c2cc(Cl)cc(Cl)c2)C1=O (stereo not given) | inactive | 
CCCN(CCC)c1c([N+](=O)[O-])cc(S(N)(=O)=O)cc1[N+](=O)[O-] |  | 88.7 µM (active)
CCNc1nc(Cl)nc(NCC)n1 | inactive | 
C#CCOS(=O)OC1CCCCC1Oc1ccc(C(C)(C)C)cc1 (stereo not given) | inactive | 
CC(Oc1ccc(Cl)cc1Cl)C(=O)O (stereo not given) | inactive | 
COc1ccc(C(c2ccc(OC)cc2)C(Cl)(Cl)Cl)cc1 | inactive | 
O=C(Nc1ccccc1)Nc1ccnc(Cl)c1 | inactive | 
CC1COC(Cn2cncn2)(c2ccc(Oc3ccc(Cl)cc3)cc2Cl)O1 (stereo not given) | inactive | 
C=CCC1=C(C)C(OC(=O)C2C(C=C(C)C)C2(C)C)CC1=O (stereo not given) | inactive | 
O=C(O)COc1nc(Cl)c(Cl)cc1Cl | inactive | 
N#Cc1nn(-c2c(Cl)cc(C(F)(F)F)cc2Cl)c(N)c1S(=O)C(F)(F)F (stereo not given) | inactive | 
